Screening results deposited in PubChem by The Scripps Research Institute Molecular Screening Center.
Shown are actives, neighbours in structure and some others; about 4.2% of the full set was active somewhere.
hgDAF12 agonist: H. glycines DAF-12 receptor agonists, primary screen, cell-based, luminescence, HEK293, GAL4 fusion, UAS-luciferase. HEK293 GAL4-hgDAF12 UAS-luciferase reporter, agonist luminescence; normalized to butyrate control. Nuclear hormone receptor DAF-12 (Heterodera glycines), GAL4 fusion. activation, % at 6.8 µM. 370,000 compounds, 1.8% hits;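 active = activation above a cutoff set at the mean of all screened compounds plus 3 SD, cut at about 10% in these data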;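 note: 0% = DMSO wells and 100% = sodium butyrate wells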
hcDAF-12 act: H. contortus DAF-12 nuclear receptor activators, primary screen, cell-based, luminescence, HEK293, lit1-tk-luc reporter. AID 652067, 2013. HEK293 hcDAF-12 lit1-tk-luc reporter; 0% DMSO, 100% Δ7-dafachronic acid. 370,000 compounds, 1.4% hits. activation, % at 6.8 µM;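 active = activation above the mean of all tested compounds plus 3 SD, cut at about 5.5% in these data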;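 note: 100% = response to 3 µM Δ7-dafachronic acid high control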
ssDAF12 agonist: S. stercoralis DAF-12 nuclear receptor activators, primary screen, cell-based, luminescence, HEK293, GRIP1 co-expression, lit1-tk-luc. Nuclear hormone receptor DAF-12 (Strongyloides stercoralis). activation, % at 6.8 µM. 370,000 compounds, 1% hits. HEK293 ssDAF-12/GRIP1 lit1-tk-luc reporter; % of 3 µM dafachronic acid response. AID 652126, 2013;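 active = activation above the mean over all tested compounds plus 3 SD, cut at about 0.9% in these data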;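 note: 0% = DMSO-only wells and 100% = 3 µM delta7-dafachronic acid wells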
DAX1 StAR inh: DAX1 (NR0B1) inhibitors on StAR promoter, primary screen, cell-based, luminescence, SF-1 (NR5A1), full-length DAX-1; inhibition, % at 6.8 µM; AID 652010, 2013; 370,000 compounds, 1.1% hits; HEK293T StAR-luciferase reporter, SF-1/DAX-1 repression relief;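 active = inhibition above the mean over all tested compounds plus 3 SD, cut at about 3.6% in these data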;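 note: 0% = DAX-1 cells with DMSO and 100% = cells lacking DAX-1 with DMSO; higher inhibition means more luminescence from relief of DAX-1 repression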
SMARCA2 activ: SMARCA2 (BRM) function activators, primary screen, cell-based, luminescence, high throughput; 370,000 compounds, 1% hits; MG213 cells, MMTV-luciferase reporter, dexamethasone, overnight; AID 652017, 2013; activation, % at 9.1 µM; in the data active = activation above about 7.8%;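 note: 0% = vehicle wells and 100% = reference activator wells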
SMARCA2 act conf: SMARCA2 (BRM) function activators, confirmation, cell-based, luminescence, triplicate; shares compounds with SMARCA2 activ; MG213 cells, MMTV-luciferase with dexamethasone, overnight; MG213 cells expressing E1A, Rb sequestered; DMSO wells 0%, reference activator 100%; activation, % at 9.1 µM; 3,500 compounds, 30% hits; AID 652260, 2013;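 active = activation above its plate's cutoff, the mean activation of tested wells plus 3 SD, cut at about 7.9% in these data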
VP16 Luc act: GAL4-VP16 luciferase reporter activation, counter-screen for SMARCA2 (BRM) activator project, cell-based, pG5luc, luminescence, high throughput | shares compounds with SMARCA2 activ | HEK293 GAL4-VP16 pG5luc reporter; scaled: DMSO wells 0%, SAHA wells 100% | activation, % at 9.1 µM | 3,500 compounds, 41% hits | AID 686939, 2013;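 active = activation above the solvent-only control well mean plus 3 SD, averaged across control plates, cut at about 5.2% in these data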
LXRb hcDAF ctr: LXR agonists, Gal4 luciferase reporter, confirmation, counter-screen for hcDAF-12 agonist project, cell-based, luminescence, HEK293, H. contortus campaign; shares compounds with hcDAF-12 act; HEK293 Gal4-LXR tk-luc reporter, 24 h; normalized: DMSO 0%, positive control 100%; activation, % at 6.8 µM; 3,400 tested, under 10 active; AID 743027, 2013;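 active = mean percent activation of the reporter above a cutoff set as the average over tested compounds plus their standard deviation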
Target sequence (P55055 whole entry, looked up, the tested form may be a part): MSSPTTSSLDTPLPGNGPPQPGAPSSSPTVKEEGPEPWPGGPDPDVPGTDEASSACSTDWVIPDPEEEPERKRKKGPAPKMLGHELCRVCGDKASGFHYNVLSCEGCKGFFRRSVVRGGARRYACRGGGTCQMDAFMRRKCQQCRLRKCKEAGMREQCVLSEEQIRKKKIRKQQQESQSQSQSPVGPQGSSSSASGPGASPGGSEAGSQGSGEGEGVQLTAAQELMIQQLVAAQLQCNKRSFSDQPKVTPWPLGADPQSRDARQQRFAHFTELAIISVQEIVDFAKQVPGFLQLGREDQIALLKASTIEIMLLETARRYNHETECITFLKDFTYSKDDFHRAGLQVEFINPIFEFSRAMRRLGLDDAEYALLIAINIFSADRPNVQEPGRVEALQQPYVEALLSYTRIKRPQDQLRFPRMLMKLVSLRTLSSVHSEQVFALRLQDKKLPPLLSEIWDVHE
hcDAF12 conf: H. contortus DAF-12 receptor agonists, confirmation, cell-based, luminescence, HEK293, lit1-tk-luc, triplicate. shares compounds with hcDAF-12 act. HEK293 hcDAF-12 lit1-tk-luc reporter; % of Δ7-dafachronic acid response. activation, % at 6.8 µM. 3,400 compounds, 61% hits;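 active = mean activation across triplicate tests above the threshold derived from the earlier primary screen, cut at about 5.5% in these data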;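 note: 0% = DMSO only wells and 100% = 3 µM Δ7-dafachronic acid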
hgDAF12 ag: H. glycines DAF-12 receptor agonists, confirmation, cell-based, luminescence, HEK293, GAL4-LBD fusion | shares compounds with hgDAF12 agonist | HEK293 GAL4-hgDAF12 luciferase reporter, agonist mode; percent of butyrate response | activation, % at 6.8 µM | 3,300 compounds, 80% hits;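 active = mean activation over triplicate wells above the hit cutoff derived from the earlier primary screen, cut at about 11% in these data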;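 note: 0% = DMSO low control and 100% = 2 mM sodium butyrate high control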
LXRb DAF12 ctr: LXR agonists, Gal4 luciferase reporter, confirmation, counter-screen for hgDAF-12 agonist project, cell-based, luminescence, HEK293, H. glycines campaign | shares compounds with hgDAF12 agonist | 24 h | activation, % at 6.8 µM | 3,300 tested, under 10 active | AID 743051, 2013;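 active = mean activation of the triplicate above a set limit carried over from the primary screen, none filed active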
Numbers without * were called inactive; x = no result given.

SMILES	hgDAF12 agonist	hcDAF-12 act	ssDAF12 agonist	DAX1 StAR inh	SMARCA2 activ	SMARCA2 act conf	VP16 Luc act	hgDAF12 ag	LXRb DAF12 ctr	others
COc1cc(/C=C/c2ccc3cccc(O)c3n2)cc(Cl)c1OC	13.8*	1.7	-0.4	0.2	11.6*	-6.0	33.7*	17.1*	1.1
Nc1nnc2cc(Cl)ccc2n1	5.6	-0.9	-0.6	-0.6	-2.9	x	x	x	x
Cc1ccc(C)c(N2CCN(c3cnn(-c4nc5ccccc5s4)c(=O)c3Cl)CC2)c1	14.2*	4.7	0.3	3.7*	9.3*	3.5	6.5*	11.8*	0.6
CN1CCSc2ccc(C(=O)Nc3cc(F)ccc3F)cc21	19.7*	7.2*	1.1*	4.3*	11.0*	3.0	12.2*	17.9*	0.9	LXRb hcDAF ctr=1.5;hcDAF12 conf=4.0
O=C(N/N=C/c1ccc(F)cc1)c1cccc(NC(=O)c2ccccc2Cl)c1	2.2	-1.8	-0.7	-0.2	0.6	x	x	x	x
O=C(O)COc1ccccc1/C=N/NC(=O)c1cc(-c2ccc(F)cc2)nc2ccccc12	0.4	-0.7	-1.8	0.1	-1.8	x	x	x	x
O=C(Nc1ccc(OC(F)F)c(Cl)c1)c1ccccn1	13.7*	3.8	1.4*	4.5*	12.2*	11.0*	19.4*	16.9*	1.0
COc1cc(C2Nc3ccccc3C(=O)N2c2ccc(Cl)cc2)c(Cl)cc1OCC(=O)O (stereo unspecified)	14.2*	5.3	0.6	4.0*	10.4*	12.0*	9.5*	9.4	0.5
O=C1c2ccccc2NC2(CCCC2)N1O	1.7	-0.6	-1.0	-0.5	1.2	x	x	x	x
O=C(c1ccc(Cl)cc1)N1CCN(c2ccccn2)CC1	1.5	-2.7	-2.0	x	x	x	x	x	x
CCC[C@H]1[C@@H](OC(=O)NC2CCC2)CC[C@@]23CCCN2C(=O)CCC[C@@H]13	0.2	-0.4	-1.1	x	x	x	x	x	x
Cc1nn2cc(-c3ccc(Cl)cc3)nc2s1	13.9*	4.6	-0.1	3.9*	8.7*	2.5	10.3*	15.6*	0.9
CC(=O)Nc1ccc(-c2cn3cc(C)ccc3n2)cc1	18.5*	10.6*	-0.1	3.6*	8.1*	7.1	11.0*	11.4*	0.5	LXRb hcDAF ctr=1.4;hcDAF12 conf=7.4*
CCOC(=O)c1ccccc1Nc1cn(C(C)=O)c2ccccc12	1.2	2.6	-0.3	-0.8	0.2	x	x	x	x
CCOC(=O)C1CSCCS(=O)(=O)N1Cc1ccc(F)cc1F (stereo unspecified)	-1.7	-1.5	-1.0	0.3	-4.3	x	x	x	x
Nc1ccc2cc3ccc(N)cc3nc2c1	27.5*	32.3*	1.7*	-1.8	42.8*	-11.4	-2.3	5.7	0.2
CCN1CCCCC(NC(=O)c2ccc(F)c(F)c2)C1=O (stereo unspecified)	2.2	0.7	-1.3	0.1	-3.4	x	x	x	x
Fc1ccc(/C=N/Nc2nccnc2Cl)cc1	14.0*	3.7	-0.2	1.1	9.5*	8.4*	7.8*	5.9	0.3
Cc1cc(Br)cn2c(Cc3ccccc3)c(C3CCCCC3)nc12	2.5	1.7	-0.7	0.2	-3.1	x	x	x	x
COc1ccc(C(CCOC(=O)Oc2ccccc2)c2cc(OC)cc(OC)c2)cc1 (stereo unspecified)	0.1	-3.5	-1.8	-0.9	2.7	x	x	x	x
CCN(CC)C(=O)CC[C@H]1CC[C@]2(CCCN(C(=O)C3CCCC3)C2)O1	4.9	-0.8	-1.5	0.0	-2.7	x	x	x	x
CN1C=Nc2c(ncn2C2CCC(CO)O2)C1O (stereo unspecified)	-1.5	-0.2	-0.2	-1.0	2.8	x	x	x	x
Nc1nn(-c2ccccc2)c(N)c1N=Nc1ccccc1	21.5*	9.0*	0.6	1.3	14.6*	7.4	26.7*	29.2*	0.9	LXRb hcDAF ctr=1.3;hcDAF12 conf=4.0
CN(C)CCCOc1ccc(-c2ccc3nncn3c2)cn1	3.3	-1.4	-1.4	0.6	3.1	x	x	x	x
Fc1ccc(-c2csc(NC3=NCCC3)n2)cc1	1.4	-0.2	-1.3	0.6	-0.6	x	x	x	x
SMILES	hgDAF12 agonist	hcDAF-12 act	ssDAF12 agonist	DAX1 StAR inh	SMARCA2 activ	SMARCA2 act conf	VP16 Luc act	hgDAF12 ag	LXRb DAF12 ctr	others
Cn1c(N)c(C(=O)Nc2ccc3ccccc3c2)sc1=S	15.3*	3.1	-1.2	1.8	10.3*	4.2	12.0*	12.7*	0.5
CSCCC(NS(=O)(=O)c1ccc2c(c1)oc(=O)n2C)C(=O)NCc1cccs1 (stereo unspecified)	-2.9	-0.5	-0.8	0.5	-3.1	x	x	x	x
Cc1csc2nc(CSc3nc4ccccc4o3)cn12	13.4*	0.2	-0.5	0.7	8.9*	6.3	4.3	8.2	0.2
COc1ccc(C(=O)N/N=C(\C)Cn2cnc([N+](=O)[O-])n2)cc1	14.6*	2.4	-0.6	0.2	12.8*	0.6	0.0	-0.1	0.0
CC(=O)Nc1ccc2c(c1)C(=O)c1ccccc1C2=O	14.3*	6.5*	0.5	2.5	9.4*	18.9*	11.3*	17.7*	0.8
Cc1ccccc1CNC(=O)CN1CCCc2ccccc21	-0.1	-0.2	-0.7	-0.7	2.8	x	x	x	x
